Assay results published in PubChem BioAssay.

What follows are compounds tested against Streptavidin (Streptomyces avidinii) (UniProt P22629) (assay: compounds binding control protein streptavidin – biophysical, small-molecule microarray, 635/667 nm fluorescence, artefact control for SMM compound annotation, primary screen (AID 1147;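 further: signal reflects streptavidin binding to arrayed compounds as a control protein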)). Conditions: higher = more signal.
Chain of Streptavidin (Streptomyces avidinii) (P22629 whole entry, looked up): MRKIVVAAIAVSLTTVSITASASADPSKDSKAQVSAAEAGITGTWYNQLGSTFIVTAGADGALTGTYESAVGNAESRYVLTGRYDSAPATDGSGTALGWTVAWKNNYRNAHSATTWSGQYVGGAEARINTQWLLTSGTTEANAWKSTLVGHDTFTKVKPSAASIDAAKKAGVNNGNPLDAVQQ

For `COCCCNC(=O)[C@@H]1c2ccccc2C(=O)N(C2Cc3ccccc3C2)[C@H]1c1ccc(CO)cc1`, which composite z-score is on record?
Its composite z-score is -0.449.

For `COc1ccc([Si](C)(C)[C@H]2[C@H](CCO)O[C@@]3(C(=O)N(Cc4ccccc4)c4ccc(N5CCOC5=O)cc43)[C@@H]2C)cc1`, which composite z-score is on record?
Its composite z-score is 1.

`C[C@@]12COC[C@]13C=C(Br)[C@H](C2)[C@@]1(CO1)C3=O` was tested. Which composite z-score did it give?
Its composite z-score is -0.875.

With `Nc1cc(Br)ccc1C(=O)O` as the compound, how does the composite z-score read?
Its composite z-score is 0.689.

`COC(=O)[C@@]1(Cc2ccccc2)[C@H]2c3cc(C(=O)N(C)C)n(CCn4cc([N+](=O)[O-])nc4C)c3C[C@H]2CN1C(=O)c1ccccc1` was tested. Which composite z-score did it give?
Its composite z-score is 0.287.

Which composite z-score does the source give for `C=C(/C(=C/C[C@@H](OC(C)=O)c1ccc(CO)o1)c1cc(C(=O)OC)ccc1OC)C(C)C` here?
Its composite z-score is -0.446.

`CC(C)C(=C=CC[C@H](O)c1cccc(OCCO)c1)CCO` was tested. Which composite z-score did it give?
The composite z-score was -0.669.

With `C=CCN1C(=O)[C@]2(O[C@H](CCO)[C@@H]([Si](C)(C)c3ccc(OC)cc3)[C@@H]2C)c2cc(NC(=O)c3ccc(OC)cc3)ccc21` as the compound, how does the composite z-score read?
Its composite z-score is 0.535.

With `CC(=O)NCCCC[C@@H]1NC(=O)[C@@H]2C[C@H](C(=O)NCCCCCCN)[C@H](c3cccc(OCCO)c3)N2C1=O` as the compound, how does the composite z-score read?
Its composite z-score is 0.932.

`CN(C)CCCCNC(=O)[C@H]1C[C@H]2C(=O)N[C@@H](CCCC[N+](C)(C)C)C(=O)N2[C@H]1c1ccc(O)cc1` was tested. Which composite z-score did it give?
The composite z-score was -0.202.

For `CC(C)N1CC=CC23O[C@@H]4/C=C\CCCOC(=O)C4[C@H]2C(=O)N(CCCCCCO)[C@@H]3C1=O` (stereo not given in full), which composite z-score is on record?
The composite z-score was -1.13.

How did the composite z-score turn out when `O=C(CS)NCCCCCCNC(=O)[C@@H]1C[C@@H]2C(=O)NCC(=O)N2[C@@H]1c1ccc(O)cc1` was run?
Its composite z-score is -0.635.

With `COc1ccc([Si](C)(C)[C@H]2[C@H](CCO)O[C@@]3(C(=O)N(Cc4ccccc4)c4ccc(N5C(=O)c6ccccc6Oc6ccccc65)cc43)[C@@H]2C)cc1` as the compound, how does the composite z-score read?
The composite z-score was -0.069.

With `NC(=O)[C@H]1[C@@H]2C(=O)O[C@@H](c3ccccc3)[C@@H](c3ccccc3)N2[C@@H](c2ccc(O)cc2)[C@]12C(=O)Nc1ccccc12` as the compound, how does the composite z-score read?
The composite z-score was -1.08.

`[N-]=[N+]=NCc1ccccc1[C@@H]1OC(c2ccc(OCCCO)cc2)=N[C@]1(Cc1ccccc1)C(=O)NCCN1CCOCC1` was tested. Which composite z-score did it give?
The composite z-score was 0.686.

How did the composite z-score turn out when `O=C1C2C=CC(C(O)c3ccc4c(c3)OCO4)N(Nc3ccccc3)C2C(=O)N1c1ccccc1` (stereo not given) was run?
Its composite z-score is 1.52.

Which composite z-score does the source give for `O=C(CS)NCCCCCNC(=O)[C@@H]1C[C@@H]2C(=O)N[C@@H](Cc3ccccc3)C(=O)N2[C@@H]1c1cccc(OCCO)c1` here?
Its composite z-score is -0.0307.

How did the composite z-score turn out when `NCCCCCNC(=O)[C@@H]1C[C@@H]2C(=O)N3CCC[C@H]3C(=O)N2[C@@H]1c1ccc(O)cc1` was run?
Its composite z-score is 1.11.

With `COc1cc(NN2C(C(O)c3ccccc3)C=CC3C(=O)N(C)C(=O)C32)cc(OC)c1OC` (stereo not given) as the compound, how does the composite z-score read?
The composite z-score was 0.194.

With `CC=CC(O)C1C=CC2C(=O)NC(=O)C2N1Nc1ccccn1` (stereo not given) as the compound, how does the composite z-score read?
The composite z-score was 0.149.

For `COCCOC(=O)N1C(=O)[C@@]2(c3ccccc31)[C@H](c1ccccc1OCCO)N1[C@H](c3ccccc3)[C@H](c3ccccc3)OC(=O)[C@H]1[C@@H]2C(N)=O`, which composite z-score is on record?
Its composite z-score is 1.25.

For `COc1cc(NN2C(C(O)c3ccc(I)cc3)C=CC3C(=O)N(c4ccccc4)C(=O)C32)cc(OC)c1OC` (stereo not given), which composite z-score is on record?
Its composite z-score is 0.901.

How did the composite z-score turn out when `[N-]=[N+]=NCc1ccccc1[C@@H]1OC(c2ccc(OCCCO)cc2)=N[C@]1(Cc1ccccc1N=[N+]=[N-])C(=O)NCCN1CCOCC1` was run?
The composite z-score was 0.974.

Which composite z-score does the source give for `C=C(/C(=C/C[C@H](OC(=O)c1ccncc1)c1ccccc1OCCO)c1cnc2ccccc2c1)C(C)C` here?
The composite z-score was 1.81.

How did the composite z-score turn out when `C=CCNC(=O)[C@@H]1[C@H]2C(=O)O[C@H](c3ccccc3)[C@H](c3ccccc3)N2[C@H](c2ccc(OCCO)cc2)[C@@]12C(=O)N(C(=O)OCCOC)c1ccc(C#CCCO)cc12` was run?
The composite z-score was 0.712.

With `C=C[C@H](C)[C@H](OC(=O)Nc1ccc(OC)cc1)c1ccc(OCCO)cc1` as the compound, how does the composite z-score read?
The composite z-score was -0.911.

How did the composite z-score turn out when `COc1ccc(C#Cc2ccc3c(c2)[C@]2(C(=O)N3)[C@H](C(=O)N3CCCCCCC3)[C@H]3C(=O)O[C@H](c4ccccc4)[C@H](c4ccccc4)N3[C@@H]2c2ccc(O)cc2)cc1` was run?
Its composite z-score is 0.627.

Which composite z-score does the source give for `NCCCCCNC(=O)[C@H]1C[C@H]2C(=O)N[C@@H](Cc3ccccc3)C(=O)N2[C@H]1c1ccc(O)cc1` here?
The composite z-score was 1.13.

Which composite z-score does the source give for `CC(C)c1ccc(NN2C(C(O)Cc3ccccc3)C=CC3C(=O)N(c4ccccc4)C(=O)C32)cc1` (stereo not given) here?
Its composite z-score is 1.87.

`Cc1ccc(S[C@]2(C(=O)NCc3ccccc3)CC(=O)N(Cc3cc(C(F)(F)F)cc(C(F)(F)F)c3)[C@@H]2c2ccc(CO)cc2I)cc1` was tested. Which composite z-score did it give?
Its composite z-score is -0.649.

How did the composite z-score turn out when `COCCCNC(=O)[C@@]1(c2ccc([N+](=O)[O-])cc2)CC(=O)N(C(C)C)[C@@H]1c1ccc(CO)cc1` was run?
Its composite z-score is -0.934.

How did the composite z-score turn out when `CN1C(=O)C2C=CC(C(O)c3ccc(I)cc3)N(Nc3ccccc3)C2C1=O` (stereo not given) was run?
The composite z-score was 1.76.

How did the composite z-score turn out when `CCOC(=O)C1=C[C@@H](c2ccccc2)N(S(=O)(=O)c2ccc(C)cc2)[C@H]1c1ccccc1` was run?
The composite z-score was 1.1.

How did the composite z-score turn out when `CC1CC/C=C\[C@H]2OC34C=CCN(C(C)(C)C)C(=O)[C@H]3N(C(CO)C(C)C)C(=O)[C@@H]4C2C(=O)O1` (stereo not given in full) was run?
The composite z-score was -0.324.

`COC(=O)[C@@]1(Cc2ccc(F)cc2)[C@H]2c3cc(C(=O)N4CCCC4)n(CC4CC4)c3C[C@H]2CN1C(=O)c1ccccc1` was tested. Which composite z-score did it give?
The composite z-score was 1.86.
